Measurements taken from ChEMBL document CHEMBL3988442, “University of Dundee, Small-Polar-MMV Screening Library” (2021).
Hit rate of the full screen: of about 48,000 compounds, about 13,000 (27%) showed an effect of 50% or more. The list shows a part of the results.

system: Wolbachia pipientis; experiment: Anti-Wolbachia Cell-Based Screen; format: functional; parameters: scale not given: in the data most compounds retested in dose-response had high values; conditions: 5 µM

SMILES	Percent Effect
Cc1cnn(CCNCc2csc(-c3cccs3)n2)c1	-4.856%
CCC[C@H]1CN(CCS(C)(=O)=O)C[C@@H]1NC(=O)c1cc[nH]n1	-12.34%
CCC[C@@H]1CN(C(=O)c2ccccc2C(C)=O)C[C@H]1N(C)C	5.199%
O=C(Nc1ccc(F)cc1-c1nc(C2CC2)no1)N1CC[C@@H](O)C1	96.09%
COC(=O)N1CC(C)=C(C)CN1C(=O)Nc1cccc(Cl)c1	127.6%
CN1CSC[C@H]1C(=O)N1CCC(Cc2ccccc2F)CC1	-34.6%
NC(=O)NC1CCN(Cc2ccc3c(c2)CCC3)CC1	-13.21%
CN(CC1(O)CCCCC1)C1CCCN(Cc2noc(C3CC3)n2)C1 (centres undefined)	0.01553%
CN(C)C[C@@H]1C[C@@H]2CN(C(=O)Cc3cccs3)CC[C@@H]2N1C	87.94%
CSCCCN1CC[C@@H](NC(=O)c2cnccn2)[C@H](O)C1	-11.75%
O=C(O)C(F)(F)F.O=c1ccc2c([nH]1)CCC(NCc1ccc3c(c1)OCO3)C2 (centres undefined)	106.8%
CCc1cnc(N2CC[C@H]3[C@@H]2CCC(=O)N3CC2CCOCC2)nc1.O=C(O)C(F)(F)F	-1.93%
CNc1nc(C2CCCN2C(C)=O)nc2c1CCN(CC1CC1)C2 (centres undefined)	-2.53%
COCCOc1ccccc1CNCc1c(C)nn(C)c1N(C)C	3.924%
COCC(=O)N[C@H]1C[C@@H](Cc2cc(CN3CCOCC3)on2)C1(C)C	-1.513%
Clc1cnccc1NCc1cccc(COC2CCOCC2)c1	-32.94%
O=C(CCc1nc(Cl)n[nH]1)NC1CCCN(C2Cc3ccccc3C2)C1 (centres undefined)	-44.69%
Cn1ccc2c(C(=O)NCC3(C(N)=O)CCOCC3)cccc21	-19.6%
COC(=O)[C@H]1CN(S(C)(=O)=O)CCN1S(C)(=O)=O	-6.679%
O=C(CN1CCN(c2nccs2)CC1)Nc1cccnc1	105.2%
CCN(C)C(=O)[C@H]1C[C@@](CC(C)C)(C(=O)OC)N(C)[C@H]1c1cccnc1	5.067%
O=C(NCc1ccco1)[C@@]12CCO[C@@H]1CCN(c1ncccn1)C2.O=C(O)C(F)(F)F	-9.525%
Cc1ccnn1CCC(=O)N1CCCC[C@]2(C)NC(=O)CCC[C@H]12	63.73%
O=C(Nc1ccccc1-c1cccs1)N1CCOCC1	-11.7%
CC1CC2(CCN(C(=O)c3csnn3)CC2)c2ccccc21 (centres undefined)	10.92%

SMILES	Percent Effect
COc1ccc(S(=O)(=O)NC(=O)c2ccccc2F)cc1OC	-11%
CC(c1ccccc1)N(C)C(=O)CN1CCCc2cc(F)cc(F)c21 (centres undefined)	-34.4%
OCC1(CC2CC2)CCCN(Cc2cnc(C3CCCCC3)nc2)C1 (centres undefined)	-2.459%
Cc1nn(CC(=O)N2CCN(c3ccccc3F)CC2)c(C)c1Cl	4.996%
CCc1ccc(CN2CCC3(CCCN(C(=O)c4cnccn4)C3)C2)o1.O=C(O)C(F)(F)F (centres undefined)	23.64%
CCC(=O)N1CCc2[nH]cnc2C12CCN(C(=O)CCS(C)(=O)=O)CC2	-8.696%
NC1CCc2c(ccc(=O)n2CC2CC2)C1 (centres undefined)	-25.6%
Cc1noc(C)c1CS(=O)(=O)CC(=O)N(C)Cc1cccc(F)c1	-54.06%
Cn1cc(C2(C)CN(C(=O)Nc3ccccc3F)CCO2)cn1 (centres undefined)	1.448%
Cn1cnc2c1CCN(Cc1cccc(OCC(N)=O)c1)C2	-0.9151%
CCCn1ncc(C(=O)NC2CCN(CC3CCCO3)CC2)c1C (centres undefined)	2.131%
Cc1cccc(-c2nc(CN3CCn4c(nnc4C4CC4)C3)no2)c1	0.9786%
NC(=O)C1(c2cnccn2)CCCN1Cc1ccccn1 (centres undefined)	123%
CCCNC(=O)C1CCN(Cc2csc(C(C)(C)C)n2)CC1	-3.863%
CCCN1CCC(CNC(=O)C2(c3cc(C)cc(C)c3)CCC2)C1 (centres undefined)	132%
Cc1cc(C(=O)N2CCc3nnc(N)cc3C2)c(C)n1-c1cccnc1	-7.22%
NC(=O)C(CNC(=O)Cc1ccsc1)Cc1ccc(F)cc1 (centres undefined)	90.7%
O=C1CCC2(CCCN(C(=O)c3ccc[nH]3)C2)CN1CCc1c[nH]cn1 (centres undefined)	-3.691%
C1CCC(CNC2CCSCC2)(N2CCOCC2)CC1	-18.78%
Cc1ccc(C(=O)NC2CCOc3ccccc32)cc1S(C)(=O)=O (centres undefined)	118%
c1ccc(-c2cc(CN3C[C@@H]4CC[C@H](C3)N(CC3CC3)C4)on2)cc1	2.507%
COc1ccc(CNC(=O)C(NC(=O)Cc2ccccc2)C(C)C)cn1 (centres undefined)	88.86%
CN(CCNC(=O)Nc1cnn(C)c1)Cc1ccc(F)cc1	113%
Cc1ccccc1CNC(=O)CNc1ccc(OC2CCOC2)cc1 (centres undefined)	97.09%
